# Test results reported in the supplement of paper PMC6555819.
# System: RXRa DBDmut IVT, anti-RXR (DBD mutation: RXRa K156A/R161A, NR concentration 90 nM)
# Assay: PBM binding z-score (relative to random genomic background probes); higher = stronger binding; sequences stand for … in GC…GCGATTGACAGCGTAGAATGAAGG
# Outline: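 Ligand-free nuclear receptor dimers were bound for 1 h to custom Agilent 4×180K protein-binding microarrays. Detection used antibodies against each partner (one per run). Binding z-scores rest on regression-normalized fluorescence, with random background probes as the reference.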
row,Sequence,PBM binding z-score
1,TAGACTAGGTCATTCAGGGGCCAGTATAGAAAGC,1.33
2,TGTGCTAGGTCAGTTGGTCAGCTAACGAGCTGCC,-0.535
3,TTACCACGGTGAAGGTCGTTGATCCCTCTGTAGA,-0.000966
4,TTACCAAGGTGAGCTGAGGTCGTTCATCCAACTC,0.409
5,ATCGGAAGGTCGACGAGGTGAGTATACACCGTTT,0.311
6,CCAGACAGGTGAAAGGTAACTTAGTCTGGTACGC,0.208
7,AGTCAAAGTTCAGGGCGAGGTAACGTAAAGCACG,2.95
8,TCTGGTTGGTCACGGAGGTCACACACGACGGGTA,0.702
9,TTACCAAGGTTAAGGTCGTTGATCCCTCTGTAGA,1.41
10,CCTCGGAGGACAAGAGGAGGTCAGAGCTGCCAGA,0.0626
11,GCTTACGGGTCAAAGGATATAGCATGAATAGAAT,1.92
12,CGTCCAAGGTAAAAGGTCAGTGAAGAGATGACGG,0.584
13,CGTCCAAGGTCAGGGTCAGTGAAAGAGACTCGAA,2.75
14,ATCTCTAGGTAAAGTTCGGTGAAAGATCGATAGA,0.694
15,CAAACTAGGTCGAGGTCAAAGTCGGTTTGTGCCA,2.93
16,CCTAACGGGTCACGAGGTTATAGCACGACGAGCG,1.5
17,CAAACTAGGTCACGAAAGGCCAAAGTCGAATGAC,2.01
18,CGTGCAAGGTCAATGCTAGGTCAGTGAAAGCATT,3.39
19,CCTACTGGGCCATTCAGAGGTCATTGAGCATATG,0.996
20,ATACCAAGGTGATGGTGAGGTCGTTGATACTAAC,0.506
21,CCTTACGGGTCACGAGGTTACAGCACGACGAGCG,1.87
22,GATACAGGGTCAGCTAGAGGCCAGAGTATGGAAA,1.4
